Reference: PubChem BioAssay (NCI)
Compounds without any hit were thinned out: in the full panel of roughly 83,000, 20% have a hit.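 96-well plates, one dose, 48 hours. Percent growth reported; active if below 10.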 Activity calls are given as the source filed them.

Tested on: HL-60(TB) leukemia
Assay: NCI-60 one-dose screen, 48 h (100 = growth as untreated, 0 = no growth, -100 = all killed)
Conditions: 10 µM unless noted

Structure (SMILES)	growth
COc1ccc([C@H]2c3[nH]c4ccccc4c3C[C@@H]3C(=O)N(C4CCN(Cc5ccccc5)CC4)CC(=O)N23)c(OC)c1	50.7% (inactive)
Cc1cn(-c2cc(NC(=O)c3cncc(C#Cc4cnc5ccc(OCCCS(C)(=O)=O)nn45)c3)cc(C(F)(F)F)c2)cn1	-6.15% (active)
CS(=O)(=O)c1ccc(-c2nn(-c3ccccc3)cc2/C=N/NC(=O)c2nc(N)n[nH]2)cc1	76.8% (inactive)
CCCCCCNC(=O)Oc1ccc(/C(=C(\C)c2ccc(Cl)cc2)c2ccc(OCCN(C)C)cc2)cc1	-8.4% (active)
CN1CCN(c2ccc(Nc3nc(NCCCNS(=O)(=O)c4cccc(F)c4)c4sccc4n3)cc2)CC1	-48.7% (active)
Cc1ccc(-n2cc(/C=N/NC(=O)c3ccncc3)c(-c3ccc(S(C)(=O)=O)cc3)n2)cc1	76.4% (inactive)
NC(N)=Nc1ccc(Oc2cccc(Nc3ccc(Br)c(C(F)(F)F)c3)c2)cc1	-50.3% (active)
COc1cc([C@H]2OC[C@H]3[C@@H]2CO[C@@H]3c2ccc(O)c(OC)c2)ccc1O	93.5% (inactive)
CN1CCN(Cc2ccc(NC(=O)c3cncc(C#Cc4cnc5ccc(NCCO)nn45)c3)cc2C(F)(F)F)CC1	-12.1% (active)
CC(C)(O)c1cncc(-c2ccc3ncnc(N4CCc5cc(F)c(Cl)cc54)c3c2)c1	1.38% (active)
O=C(NCCN1CCCC1)c1ccc(-c2nc3ccc4[nH]ncc4c3c3c2CCCC3)cc1	-49.8% (active)
COc1cc(OC)cc(-c2cc(-c3c[nH]c4ccccc34)nc(-c3c[nH]c4ccccc34)c2C#N)c1	102% (inactive)
COc1ccc(-c2nc3ccc(-c4nnc(SCC(=O)Nc5ccc(C(=O)/C=C/c6ccccc6)cc5)o4)cc3[nH]2)cc1OC	100% (inactive)
CC(=O)N(C)C1CCc2c(sc(NC(=O)c3ccc(C(C)(C)C)cc3)c2C(N)=O)C1 (stereo not given)	40.4% (inactive)
O=C(CNc1nc(-c2cccc([N+](=O)[O-])c2)cs1)Nc1cccc([N+](=O)[O-])c1	-9.99% (active)
CCN1CCN(/C(=N\c2sc(-c3ccccc3)nc2-c2ccccc2)c2ccccc2)CC1	50.9% (inactive)
Cc1ccc(S(=O)(=O)NCCNc2nc(Nc3ccc(N4CCN(C)CC4)cc3)nc3ccsc23)cc1	86.4% (inactive)
Cc1cc(C)cc(NC2=C(Cl)C(=O)c3nc(C)ccc3C2=O)c1	34.5% (inactive)
CC(=O)Oc1ccccc1C(=O)Nc1cc(C(C)C)ccc1C	-28.4% (active)
Oc1[nH]c2ccccc2c1Nn1c(N=N/C=c2/ccc3c(c2)C=NN=3)n[nH]c1=S	139% (inactive)

Structure (SMILES)	growth
Cc1cc(Cl)cc(NS(=O)(=O)c2ccc(-c3cnc(C4CC4)o3)cc2)c1	-4.23% (active)
O=C(Nc1ccccc1)Nc1nc2ccc([N+](=O)[O-])cc2[nH]1	70.2% (inactive)
COc1ccc(-c2cc(-c3ccc(Cl)cc3)nc3nc(N)nn23)cc1	72.2% (inactive)
Nn1c(N/N=C/c2nc3ccccc3s2)n[nH]c1=S	136% (inactive)
CN1c2ccccc2Sc2cc(C=C(C#N)C#N)ccc21	92.6% (inactive)
O=C(CCn1cc[n+](CC(=O)c2ccc(-c3ccccc3)cc2)c1)Nc1cccc2cccnc12	13.9% (inactive)
O=S(=O)(NCCCNc1nccc(-c2[nH]c(-c3ccccc3)nc2-c2ccc(F)c(O)c2)n1)c1cccc(F)c1	95.7% (inactive)
O=c1[nH]c2ccc(Cl)cc2cc1CSc1ccccc1Nc1nccc(-c2ccc(Cl)cc2)n1	78.5% (inactive)
O=C1C2=C(C(=O)c3c(O)cccc31)C(c1ccco1)c1sc(=O)[nH]c1S2 (stereo not given)	-17.6% (active)
COc1ccccc1N1CCN(C2=NN=C(c3cccc(Cl)c3)c3ccccc3C2)CC1	-55.5% (active)
COc1ccc(C2C(C#N)=C(/N=C/c3ccc(Cl)cc3)Oc3c2sc2c(C)cccc32)cc1 (stereo not given)	4.04% (active)
O=C(Nc1cccc(Cl)c1)Nc1nc2ccc([N+](=O)[O-])cc2s1	-40% (active)
N#Cc1c(-c2ccc(Br)cc2)cc(-c2c[nH]c3ccccc23)nc1N	28.8% (inactive)
COc1ccc(-c2nc3ccc(-c4nnc(SCC(=O)Nc5ccc(C(=O)/C=C/c6ccc(Cl)cc6)cc5)o4)cc3[nH]2)cc1OC	88.7% (inactive)
CC(Nc1c(C#N)cnc2ccc(-c3cnc(N)nc3)cc12)c1ccccc1 (stereo not given)	20.1% (inactive)
O=C(CSc1nc2ccccc2c(=O)n1-c1ccccc1)Nc1cccc(C(=O)/C=C/c2ccccc2)c1	99.1% (inactive)
c1ccc2c(NCCCN3CCOCC3)c3oc4ccccc4c3nc2c1	-21.5% (active)
C=CCn1c(SCC(=O)c2ccc(Br)cc2)nnc1-c1c[nH]c2ccccc12	92.3% (inactive)
O=C1c2cc(Br)ccc2-n2c1nc1cc(Br)ccc1c2=O	80% (inactive)
N#C/C(=C\c1cccc2c1OCO2)C(=O)Nc1sc2c(c1C#N)CCCC2	105% (inactive)
